Consider 33 molecules from ChEMBL document CHEMBL3433997, “St. Jude Leishmania screening dataset” (2016).

What all share (assay type): functional
In test [1] the target is Solute carrier family 2, facilitated glucose transporter member 1 (Homo sapiens) (UniProt P11166). The test can be described thus: ST_JUDE_LEISH: Cytotoxicity at 2uM final concentration against transgenic Leishmania Mexicana promastigotes LmGLUT1 that are glucose transport deficient and complemented with the human glucose transporter GLUT1. Activity is measured by DNA content using SYBR green in vitro.

In test [2] the target is Hexose transporter 1 (Plasmodium falciparum) (UniProt O97467). Description: ST_JUDE_LEISH: Cytotoxicity at 2uM final concentration against transgenic Leishmania Mexicana promastigotes LmPfHT that are glucose transport deficient and complemented with the Plasmodium falciparum hexose transporter. Activity is measured by DNA content using SYBR green in vitro.
For test [3], the target named is Glucose transporter (Leishmania mexicana) (UniProt O61059). Description: ST_JUDE_LEISH: Cytotoxicity at 2uM final concentration against transgenic Leishmania Mexicana promastigotes LmGT2 that are glucose transport deficient and complemented with the L. Mexicana glucose transporter 2. Activity is measured by DNA content using SYBR green in vitro.

Solute carrier family 2, facilitated glucose transporter member 1 (Homo sapiens), sequence (P11166 whole entry): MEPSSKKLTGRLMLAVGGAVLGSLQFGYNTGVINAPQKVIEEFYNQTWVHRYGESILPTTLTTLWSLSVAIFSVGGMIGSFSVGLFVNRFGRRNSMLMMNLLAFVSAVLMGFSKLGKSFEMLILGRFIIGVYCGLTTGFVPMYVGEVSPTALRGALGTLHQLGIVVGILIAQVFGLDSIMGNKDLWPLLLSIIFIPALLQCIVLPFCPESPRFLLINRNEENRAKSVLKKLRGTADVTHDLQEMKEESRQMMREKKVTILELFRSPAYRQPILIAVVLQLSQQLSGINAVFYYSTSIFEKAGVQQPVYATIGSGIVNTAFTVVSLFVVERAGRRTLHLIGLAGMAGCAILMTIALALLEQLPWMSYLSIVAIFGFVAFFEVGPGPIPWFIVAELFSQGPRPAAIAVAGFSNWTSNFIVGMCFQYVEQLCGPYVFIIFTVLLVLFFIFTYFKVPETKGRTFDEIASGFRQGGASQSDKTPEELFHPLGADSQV

By inhibition is commonly meant the drop in the measured response relative to a control, in per cent. As to `COc1ccccc1/C=C/C(=O)N(C)C1CCN(CCCCCNC(=O)/C=C/c2ccc(Cl)c(Cl)c2)C1` (centres undefined), the inhibition in test [1] was 1.67%; in test [2] it was 1.04%; in test [3] it was 0.34%.
Regarding `O=C(Nc1cccc(CN2CCCN(CCc3ccccc3)CC2)c1)c1cc2ccccc2s1`, the inhibition in test [1] was -1.04%; in test [2], -1.82%; in test [3] it was 1.52%.
In the case of `Fc1ccc2[nH]c(-c3cccc(-c4ccc(CN5CCN(c6cnccn6)CC5)cc4)c3)nc2c1`, the values for the inhibition in test [1], in test [2] and in test [3] were 14.3%, 12.5% and 8.14%, respectively.
`CC(C)c1ccc(S(=O)(=O)Nc2cccc(CCN3CCC(N4CCCCC4)CC3)c2)cc1`: the inhibition worked out at 38% in test [1], 4.08% in test [2] and 1.03% in test [3].
Regarding `Clc1ncnc2scc(-c3ccc(Br)cc3)c12`, the inhibition in test [1] was 7.74%; in test [2], 6.35%; in test [3], 3.52%.
As for `Clc1ccc(CNCC2CCN(CC3CCCCC3)CC2)cc1Cl`, the inhibition is -1.58% in test [1], 0.7% in test [2] and 0.64% in test [3].
The matching figures for `Cc1cc(N[C@@H](CC(C)C)C(=O)Nc2ccccc2)nc(NCCc2ccc(F)cc2)n1`: 4.85%, 1.97% and 1.72%.
For `CCc1cccc(-n2c(=O)c3cccnc3n2CC(=O)NC2CCCC2)c1` the same measures were 3.43%, 12% and 4.05%.
As for `O=C(C=Cc1cccs1)N(CCCn1ccnc1)c1nc2ccc(F)cc2s1`, the inhibition in test [1] amounted to 4.66%; in test [2] it was 4.09%; in test [3], 2.51%.
For `Cc1cccc(-c2nc3[nH]c(=O)cc(NC(=O)C(C)C)n3n2)c1` the same measures were -2.8%, -2.49% and -1.3%.
Consider `COc1ccccc1CNC(=O)c1nn(-c2ccc(Cl)cc2)c(=O)c2ccccc12`, for which the inhibition in test [1] came to 4.66%; in test [2], 4.83%; in test [3], 3.54%.
As to `COc1ccc2c(NCCc3ccccc3)cc(-c3ccccc3)nc2c1`, the inhibition in test [1] is 9.93%; in test [2], 10.8%; in test [3], 4.05%.
For `CC(CON1C(N)=NC(N)=NC1(C)C)c1ccc(Cl)cc1Cl` (centres undefined) the same measures were 23.2%, 37.1% and 24.2%.
Turning to `CCCCCCCN1CC[C@@H](CCCc2ccnc3ccc(OCCN4CCNCC4)cc23)[C@@H](CC)C1`, the results for the inhibition in test [1], in test [2] and in test [3] were 5.11%, 4.74% and 0.64%, respectively.
For `CC(=O)Nc1cccc(CNc2cc(C)nc(Nc3ccc(C)cc3)n2)c1`, the inhibition worked out at 9.07% in test [1], 8.32% in test [2] and 0.76% in test [3].
In the case of `CCCc1cc(OC)c(C[C@H]2c3cc(O)c(Cl)cc3CCN2C)cc1OC`, the inhibition is 0.24% in test [1], 1.13% in test [2] and 1.4% in test [3].
In the case of `COc1cc(-n2cnc3cc(-c4ccc(Cl)cc4)sc3c2=O)ccc1OCCN1CCC(c2cccc(NC(C)=O)c2)CC1`, the inhibition in test [1] was found to be 6.68%; in test [2] it was 3.81%; in test [3], 3.05%.
Take `N#Cc1cnc2cc(-c3cnc(CNCCN4CCOCC4)s3)ccc2c1Nc1ccc(Oc2ccccc2)cc1`: the results for the inhibition in test [1], in test [2] and in test [3] were 1.96%, 3.38% and 1.64%, respectively.
For `CCn1c(CN2CCN(Cc3ccccc3)CC2)nc2cc(NC(=O)c3cccs3)ccc21`, the inhibition in test [1] was 1.2%; in test [2], 1.22%; in test [3], -1.93%.
For `COc1cc2nc(N3CCC(CNC(=O)c4ccc(-c5ccc(C(=O)N(C)C)cc5C)cc4)CC3)nc(N3CCN(C)CC3)c2cc1OC` the same measures were -0.31%, 0.88% and 1.23%.
`COc1cccc(-c2ccc(C(=O)NC3CCN(Cc4ccc(N(C)C)cc4)CC3)s2)c1`: the inhibition is 2.66% in test [1], 1.14% in test [2] and -0.07% in test [3].
Take `COc1cc(OC)cc(C(=O)Nc2nc(-c3ccccn3)cs2)c1`: the inhibition in test [1] came to 7.32%; in test [2], 14.4%; in test [3], 7.57%.
As to `COc1cccc(N(CCCN2C(=O)c3cccc4cccc(c34)C2=O)C(=O)c2ccccc2C)c1`, the inhibition was 5.96% in test [1], 7.4% in test [2] and 0.69% in test [3].
Turning to `COc1ccc2nccc([C@@H](O)CN3CCC(NCc4cc5ccccc5[nH]4)CC3)c2n1`, the inhibition in test [1] worked out at 46%; in test [2], 59.2%; in test [3], 62.5%.
For `O=S(=O)(c1ccc(OCc2ccc(Cl)cc2)cc1)c1cc2c(cc1OCc1ccccc1)CCN(CC1CC1)CC2`, the inhibition in test [1] was 0.01%; in test [2], -1.17%; in test [3], -3.24%.
As to `O=C(/C=C/c1ccc(Cl)c(Cl)c1)NCCCCCN1CCCC(C(=O)Nc2ccc(Cl)c(Cl)c2)C1` (centres undefined), the inhibition in test [1] was -0.31%; in test [2] it was -1.19%; in test [3], -0.96%.
Take `Cc1cccc2nc(-c3ccc(-c4cccc(CN5CC(C)OC(C)C5)c4)s3)[nH]c12` (centres undefined): the inhibition in test [1] is 7.69%; in test [2], 6.31%; in test [3], 4.91%.
As for `O=C(NCC1CCN(Cc2ccc3c(c2)OCCO3)C1)c1cc(-c2cccc(C(F)(F)F)c2)cs1` (centres undefined), the inhibition in test [1] was -2.67%; in test [2], -0.91%; in test [3], 2.27%.
For `Cc1ccc(Sc2ccc(NC(=O)CN3CCN(C(=O)c4ccco4)CC3)cc2)cc1C`, the inhibition was 9.84% in test [1], 9.65% in test [2] and 6.7% in test [3].
Turning to `CCCCCCCN1CC[C@@H](CCCc2ccnc3ccc(OCCC4CCNCC4)cc23)[C@@H](CC)C1`, the inhibition amounted to 7.73% in test [1], 7.46% in test [2] and 6.53% in test [3].
As to `COc1ccc(C2CCN(CCCCNC(=O)c3ccc(NC(=O)c4ccc(Cl)cc4)cc3)CC2)cc1Cl`, the inhibition in test [1] is -0.02%; in test [2] it was 0.63%; in test [3], 4.45%.
The matching figures for `CCCCN(Cc1cc(Cl)c(OCC)c(OC)c1)c1ccc(C(O)(C(F)(F)F)C(F)(F)F)cc1`: -0.54%, -0.97% and -2.65%.
Consider `CCn1cc(CN2C(=O)C(c3ccccc3)(c3ccccc3)N=C2N)cn1`, for which the inhibition in test [1] is 1.83%; in test [2] it was 2%; in test [3] it was -1.54%.
